# Screening data (PubChem BioAssay)
# PI5P4Ka inh – blocks human PI5P4K alpha kinase activity; PI5P4Kalpha enzyme, ADP-Glo luminescence, 60 min; hits give low values; actives 1.2% (n = 330,000); P48426; max response, %; active = max response of -50% or lower; inconclusive = between -30% and -50%; inactive = -30% or higher; note: value at the top dose of about 77 µM
#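 Luminescence from ADP-Glo served as readout of PI5P4Kalpha activity in a qHTS format. Reaction: enzyme, substrate, compound, ATP at 5 microM final, 60 min at RT.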
# USP2a block – USP2a (human) protease inhibition; Potency, µM (highest dose often 38.3 µM), hits mostly inhibitors; AID 463254; actives 0.01% (n = 330,000); USP2 core, Ub-CHOP2 coupled fluorogenic reporter, 485/531
#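 USP2 core (10nM final) preincubated 30min RT with compound in 20mM Tris-HCl pH 8.0, 2mM CaCl2, 2mM beta-mercaptoethanol, 0.05% CHAPS; 25nM Ub-CHOP2 plus 25nM reporter substrate added, fluorescence (Ex485/Em531) read after 60min.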
# USP1-UAF1 inh – USP1/UAF1 (human) deubiquitinase inhibition. recombinant USP1/UAF1, Ub-Rhodamine cleavage fluorescence. O94782. actives 0.23% (n = 390,000). Potency, µM (titrated, usually from 57.1 µM), hits mostly inhibitors. AID 743255; note: nearly all actives have a fitted effect of over 60% in size
# Target sequence (O94782 whole entry, looked up): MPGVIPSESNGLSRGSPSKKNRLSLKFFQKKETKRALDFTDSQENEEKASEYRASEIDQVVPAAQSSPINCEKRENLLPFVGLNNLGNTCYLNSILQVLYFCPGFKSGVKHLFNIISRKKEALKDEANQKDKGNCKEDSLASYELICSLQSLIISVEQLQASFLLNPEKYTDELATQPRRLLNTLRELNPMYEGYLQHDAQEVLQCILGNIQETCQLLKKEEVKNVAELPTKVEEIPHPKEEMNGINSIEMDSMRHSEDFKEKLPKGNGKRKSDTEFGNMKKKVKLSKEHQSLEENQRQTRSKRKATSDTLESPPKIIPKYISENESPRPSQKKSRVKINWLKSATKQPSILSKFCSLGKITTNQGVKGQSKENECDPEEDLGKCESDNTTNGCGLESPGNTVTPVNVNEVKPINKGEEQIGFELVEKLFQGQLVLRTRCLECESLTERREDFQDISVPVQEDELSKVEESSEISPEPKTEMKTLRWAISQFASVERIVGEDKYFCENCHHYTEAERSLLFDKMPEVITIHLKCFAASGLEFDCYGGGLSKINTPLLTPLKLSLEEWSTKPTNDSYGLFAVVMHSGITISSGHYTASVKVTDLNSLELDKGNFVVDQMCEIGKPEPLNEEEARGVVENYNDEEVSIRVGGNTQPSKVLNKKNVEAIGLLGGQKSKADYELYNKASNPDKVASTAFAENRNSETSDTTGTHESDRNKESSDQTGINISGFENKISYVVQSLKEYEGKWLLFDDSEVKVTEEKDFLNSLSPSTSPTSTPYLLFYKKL
#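 In this screen, compounds sit with the deubiquitinase complex (1nM) for 15 min at room temperature before Ub-Rho is added at 150nM final. Fluorescence rise is then followed for 6 reads every 60 seconds.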
# WRN helicase inh – blocks human WRN helicase; Q14191; WRN helicase unwinding, fluorescent forked duplex, kinetic; Potency, µM (highest dose often 114 µM), actives largely listed as inhibitors; actives 0.46% (n = 360,000); AID 651768; note: nearly all actives have a fitted effect of over 55% in size
#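 Primary qHTS, 1536-well format. 20 nM WRN + compound, 15 min RT; start with 100 nM forked fluorophore/quencher duplex, 2 mM ATP (final); kinetic read ex 525/em 598 nm.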
# PLK1 PBD inh – inhibitors of human PLK1 polo-box domain binding | P53350 | Plk1 PBD binding of FITC phosphopeptide, fluorescence polarization | Potency, µM, hits mostly inhibitors | actives 2.8% (n = 360,000) | AID 720504; note: series mostly up to about 57 µM; nearly all actives have a fitted effect of over 65% in size
# Numbers stand for hits; - = inactive; ? = inconclusive; . = not tested or not shown; [ ] = another dose, or the depositor's remark. A selection: hits, their analogues and other compounds. The true share with any hit is near 3.3%. Unless noted, calls come from the whole dose curve; as a rule, active = well fitted curve in the direction sought with a large enough effect; inconclusive = small, poorly fitted or top-dose-only effect, or another doubt; inactive = no such curve, though single readings can be large; an effect the other way counts as inactive or inconclusive.
SMILES,PI5P4Ka inh,USP2a block,USP1-UAF1 inh,WRN helicase inh,PLK1 PBD inh
O=c1[nH]cc(S(=O)(=O)c2ccccc2)[nH]1,-,-,-,-,30µM
S=c1[nH]nc(COc2ccccc2)n1/N=C/c1ccccc1Br,-,-,-,-,?
COc1cccc(CN2CCN(C(=O)c3ccc(-c4ccccc4)cc3)CC2)c1OC,-,-,?,-,29.9µM
CCCNC(=O)c1cc(OC)c(OC)cc1[N+](=O)[O-],-,-,-,-,-
CN(C)N1C(N)=C(C#N)C(c2cccs2)C2=C1CCCC2=O (stereo not given),-,-,-,-,29.9µM
COc1cccc(NS(=O)(=O)c2cc(C)ccc2OC)c1,-,-,-,-,8.4µM
Cc1ccc(S(=O)(=O)CCNC(=O)Cc2ccccc2)cc1,-,-,-,-,9.5µM
C/C(=N\NC(=O)c1cc(O)cc(O)c1)c1ccc(NC(=O)Cc2ccccc2)cc1,-90,-,-,20µM,?
Cc1ccc(NC(=O)Cn2nnc(-c3nc(-c4ccc(Cl)cc4)no3)c2N)cc1C,.,.,-,.,.
COc1ccc(NC(=S)N(CCN(C)C)C(C)c2ccco2)cc1Cl (stereo not given),-,-,-,-,23.8µM
COc1ccc(CCN(C)Cc2c(O)ccc3ccccc23)cc1OC,-,-,-,-,21µM
CC(=O)OC[C@H]1O[C@@H](n2ccc(=O)[nH]c2=S)C(OC(C)=O)C1OC(C)=O (stereo not given in full),.,-,-,-,-
COc1ccccc1CNC(=O)c1cccn1-c1nnc(N2CCCC2)s1,.,.,-,.,.
CC(=O)/C(N=Nc1ccc(C(=O)O)cc1[N+](=O)[O-])=C(\C)O,-73.2,-,-,-[11.6 µM],-
CCc1ccc(C(=O)c2cn(CC(=O)Nc3ccc(C)c(C)c3)c3ccccc3c2=O)cc1,.,.,-,.,.
CC(C)CC(=O)N1CCN(C(=O)CCC2CCCC2)CC1,-,-,-,-,27µM
Cc1ccc2nc(-c3ccc(Cl)c(NC(=O)c4ccc5c(c4)OCCO5)c3)oc2c1,.,.,-,.,.
Cc1nc(-n2[nH]c3c(c2=O)CCCC3)[nH]c(=O)c1Cc1ccccc1,.,-,28.2µM,-,-
COc1ccc(S(=O)(=O)CCC(=O)NC2CCCCC2)cc1,-,-,-,-,30µM
c1ccc(C(c2ccccc2)N2CCN(Cc3nc(-c4cnccn4)no3)CC2)cc1,-,-,-,-,-
O=C(O)c1cc2n(n1)C(C(F)(F)F)CC(C1CC1)N2 (stereo not given),-,-,-,-,23.8µM
CCc1cccc(NC(=O)Cn2c(=O)n(CC(=O)NCCc3ccccc3)c(=O)c3ccccc32)c1,.,.,-,.,.
CC1CC(=O)C2=C(C1)Nc1nc3ccccc3n1C2c1cccnc1 (stereo not given),-,-,-,-,-
COc1ccc(OCC(=O)Nc2nnc3n2CCS3)cc1,.,.,-,.,.
O=S(=O)([N-]c1nc2ccccc2nc1-[n+]1ccccc1)c1ccccc1,-,-,-,-,-
SMILES,PI5P4Ka inh,USP2a block,USP1-UAF1 inh,WRN helicase inh,PLK1 PBD inh
FC(F)(F)c1ccccc1/C=N/n1c(COc2ccccc2)n[nH]c1=S,-,-,-,-,29.9µM
Cc1c(C(=O)Nc2nc(-c3ccccn3)cs2)oc2ccccc12,-59,-,-,-,12µM
CCOC(=O)C1=CC[C@@H](c2ccccc2)N(S(=O)(=O)c2ccc(C)cc2)[C@H]1C#N,?,.,.,-,6.7µM
CN(NC(=S)Nc1ccc(OC(F)F)cc1)C(=S)Nc1ccc(OC(F)F)cc1,-,-,-,-,-
Cc1cccc(NC(=O)CN2C(=O)C3CC=CCC3C2=O)c1C (stereo not given),-,.,-,-,-
Cc1oc2c(C)c3oc(=O)c(CCC(=O)N4CCCCC4)c(C)c3cc2c1C,.,.,-,.,.
Cc1ccc2c(c1)-c1onc(C(=O)N(C)c3ccc(F)cc3)c1CO2,.,.,-,.,.
Brc1ccc(-c2nc3ncccn3c2NC2CCCCC2)o1,-,-,-,-,21.2µM
CCCn1nc(-c2ccccc2)c2nc3ccccc3nc21,-,-,?,-,17µM
CCCN(CCC)CCNC(=O)Cn1cnc2sc(C)c(S(=O)(=O)N3CCN(c4ccccc4OC)CC3)c2c1=O,.,.,-,.,.
CN(CCC#N)C(=O)COC(=O)c1cccnc1Nc1ccccc1F,-,-,-,-,27µM
O=C(CCN1C(=O)/C(=C\c2cccs2)SC1=S)Nc1ccccn1,-,-,?,-,-
